Consider 24 molecules from PMC4336329 (PLoS ONE, 2015).

About 14,000 (4.5%) of roughly 310,000 compounds showed an effect of 50% or more. Effects have a minus sign here. This is one part of a sample in which strong results are shown more often than they occur.
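Further: peak tail current of the secondary pulse compared with the same well before compound.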

In this assay the target is human ether-à-go-go-related gene (hERG) potassium channel (human, UniProt Q12809). Kind of assay: primary screen, population patch clamp on CHO cells stably expressing hERG; higher = less effect of the substance.
Sequence of human ether-à-go-go-related gene (hERG) potassium channel (Q12809 whole entry, looked up): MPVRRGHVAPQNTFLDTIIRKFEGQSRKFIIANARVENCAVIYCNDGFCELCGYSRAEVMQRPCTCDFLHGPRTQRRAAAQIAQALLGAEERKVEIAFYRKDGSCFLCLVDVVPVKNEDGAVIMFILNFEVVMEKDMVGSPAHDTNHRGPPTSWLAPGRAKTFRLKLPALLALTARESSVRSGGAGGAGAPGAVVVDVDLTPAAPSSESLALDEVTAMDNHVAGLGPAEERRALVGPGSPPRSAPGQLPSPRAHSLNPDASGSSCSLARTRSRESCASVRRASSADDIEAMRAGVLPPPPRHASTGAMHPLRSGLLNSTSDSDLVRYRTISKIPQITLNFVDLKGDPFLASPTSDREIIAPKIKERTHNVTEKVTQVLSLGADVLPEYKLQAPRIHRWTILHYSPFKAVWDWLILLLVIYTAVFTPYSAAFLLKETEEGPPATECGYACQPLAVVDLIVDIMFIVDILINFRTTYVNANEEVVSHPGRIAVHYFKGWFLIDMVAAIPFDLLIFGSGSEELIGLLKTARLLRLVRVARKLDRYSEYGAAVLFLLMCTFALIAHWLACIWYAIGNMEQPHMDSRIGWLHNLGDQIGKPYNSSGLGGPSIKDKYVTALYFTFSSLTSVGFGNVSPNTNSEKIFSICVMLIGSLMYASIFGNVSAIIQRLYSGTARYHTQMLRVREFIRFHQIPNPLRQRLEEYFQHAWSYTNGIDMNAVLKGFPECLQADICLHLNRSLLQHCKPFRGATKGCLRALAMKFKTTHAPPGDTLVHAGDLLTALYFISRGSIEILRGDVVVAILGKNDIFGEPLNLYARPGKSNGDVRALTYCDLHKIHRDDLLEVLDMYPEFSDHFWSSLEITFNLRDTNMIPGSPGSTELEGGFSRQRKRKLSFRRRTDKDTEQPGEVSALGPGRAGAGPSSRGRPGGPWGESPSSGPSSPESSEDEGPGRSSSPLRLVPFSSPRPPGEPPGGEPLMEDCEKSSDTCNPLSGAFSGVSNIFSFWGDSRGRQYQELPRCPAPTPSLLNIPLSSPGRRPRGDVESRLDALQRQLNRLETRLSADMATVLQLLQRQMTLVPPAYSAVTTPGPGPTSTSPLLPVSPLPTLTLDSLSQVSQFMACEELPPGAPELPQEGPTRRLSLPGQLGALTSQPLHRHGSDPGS
Take `Cc1ccc(NC(=O)c2ccccc2NS(=O)(=O)c2ccc(Cl)s2)cc1S(=O)(=O)N1CCOCC1`: the “hERG current change (%, negative = inhibition) at 10uM” value is reported as 0.321%.

On to `CN(C)S(=O)(=O)N1CCN(CC(=O)Nc2cc(Cl)ccc2Cl)CC1`, for which the “hERG current change (%, negative = inhibition) at 10uM” value is listed as -50.8%. The same measure for `O=C(Nc1cccc([N+](=O)[O-])c1)c1ccc2c(c1)OCCO2`: 11.9%; for `Cc1nc2cc(C)c(C)cc2s1`: 15.7%. The same measure for `Cc1cc(C)c(NC(=O)CSc2nnc(-c3ccncc3)n2Cc2ccco2)c(Cl)c1`: -52.7%. `Cc1cccc(-n2nnc3c(=O)n(Cc4ccccn4)cnc32)c1`: the “hERG current change (%, negative = inhibition) at 10uM” value was determined as -7.65%. As for `NS(=O)(=O)c1ccc(CCNC(=O)Nc2ccc(Cl)c(Cl)c2)cc1`, the figure is 15.3%; as for `CC1CCCC(NCC(O)COC(c2ccc(F)cc2)c2ccc(F)cc2)C1C` (stereo not drawn), -71.6%; as for `Cc1cc(C)c(OCC(=O)Nc2nnc(-c3ccco3)o2)c(C)c1`, 1.74%. The same measure for `CCc1nn(CC(=O)NCCCc2ccccc2)c(=O)c2cc3cc(F)ccc3n12`: 1.58%.

With `CC1=C(C)CC(C(=O)NNC(=O)c2cccc(Cl)c2)C(C(=O)O)C1` (stereo not drawn), the “hERG current change (%, negative = inhibition) at 10uM” value stood at 12.3%. The same measure for `Cc1cccc2sc(N(CCCN(C)C)C(=O)COc3ccc(Cl)cc3)nc12.Cl`: -60.5%. As for `CC(Oc1ccc2c3c(c(=O)oc2c1)CCCC3)C(=O)NCc1ccncc1` (stereo not drawn), the “hERG current change (%, negative = inhibition) at 10uM” value is 4.36%.

On to `Cc1cc(C)cc(-n2c3nc4ccccc4nc3c3c(=O)n(Cc4ccco4)cnc32)c1`, for which the “hERG current change (%, negative = inhibition) at 10uM” value came to 6.26%. As for `c1cncc(-c2nc(N3CCOCC3)c3ccccc3n2)c1`, the figure is -17%; as for `CN(c1ccccc1)S(=O)(=O)c1cccc(C(=O)NCc2ccccc2)c1`, -18.3%; as for `O=C(Oc1coc(CSc2nnc(NC(=O)c3cccs3)s2)cc1=O)c1ccccc1`, 7.37%. Take `COc1ccccc1NC(=S)N(Cc1ccco1)Cc1cc2cc(C)ccc2[nH]c1=O`: the “hERG current change (%, negative = inhibition) at 10uM” value is reported as 3.67%. The same measure for `CCOc1ccc(/C(O)=C2/C(=O)C(=O)N(CCCN3CCOCC3)C2c2ccc(C)cc2)cc1C` (stereo not drawn): 23.8%. As for `O=C(Nc1cccc(-c2nnn(CC(=O)N3CCc4ccccc4C3)n2)c1)C1CCC1`, the figure is 2.59%; as for `CCOc1ccc(N2C(=O)CC(NCCc3c[nH]c4ccccc34)C2=O)cc1` (stereo not drawn), 1.45%; as for `CCCCn1c(=O)c(F)cn(Cc2ccc(OC)c([N+](=O)[O-])c2)c1=O`, -25.2%. The same measure for `Cc1ccc(S(=O)(=O)N2CCC(C(=O)OCC(=O)N3CCC(C)CC3)CC2)cc1C`: 7.85%; for `O=C(Nc1cccc(-n2cccn2)c1)C1CCCN(Cc2cccc(F)c2F)C1` (stereo not drawn): -17.8%.
